“And” between values parts separate entries of the source, which are not always exact repeats. Equal values may be shown once. Inconclusive results are not listed. The source made the active and inactive calls. Calls come from the whole dose curve; as a rule, active = well fitted inhibition curve with a large enough effect; inconclusive = small, poorly fitted or top-dose-only effect; inactive = flat fitted curve, though single readings scatter.
Key:
P94_40 = test: qHTS profiling for inhibitors of Plasmodium falciparum proliferation (AID 504749); note: potency is the fitted concentration of half-maximal effect; details: P. falciparum in erythrocytes, SYBR Green DNA, 72 h; series mostly up to 28.7 µM
In short: (§1)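 Quantitative HTS: compounds pinned into medium, infected erythrocytes added (0.3% parasitemia, 2.5% hematocrit), 72 h culture at 37 C under 5% CO2. Saponin/Triton lysis with SYBR Green I, overnight RT, then fluorescence read.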

SC27B = test: as above; details: P. falciparum in erythrocytes, SYBR Green DNA, 72 h; series mostly up to 28.7 µM
In short: as §1

TAB109 = test: as above; details: P. falciparum in erythrocytes, SYBR Green DNA, 72 h; series mostly up to 28.7 µM
In short: as §1

TAB113 = test: as above; details: P. falciparum in erythrocytes, SYBR Green DNA, 72 h; series mostly up to 28.7 µM
In short: as §1

W2 = test: as above; details: P. falciparum in erythrocytes, SYBR Green DNA, 72 h; series mostly up to 28.7 µM
In short: as §1

CRL-7250 = normal cell line; test: Cytotoxic Profiling of Annotated Libraries Using Quantitative High-Throughput Screening (AID 1296008); details: Five cell lines viability, CellTiter-Glo ATP luminescence, 48-72 h; max response: hits give low values; note: potency is the fitted concentration of half-maximal effect; for max response: % is set by controls: 0 for no effect and ±100 for the full control effect
In short: (§2)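 Compounds were pin-transferred onto cells and incubated 48 or 72 hr at 37 degree Celsius, 95% humidity. CellTiter-Glo was added, plates sat 10 min at room temperature, then ATP-coupled luminescence was imaged as the viability read-out.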

HaCat [1] = test: as above; details: Five cell lines viability, CellTiter-Glo ATP luminescence, 48-72 h; max response: hits give low values
In short: as §2

NIH3T3 = test: as above; details: Five cell lines viability, CellTiter-Glo ATP luminescence, 48-72 h; max response: hits give low values
In short: as §2

HACAT [2] = test: qHTS assay to identify novel small-molecules to repurpose for Merkel cell carcinoma treatment (AID 1296009); details: MCC and control cell lines, CellTiter-Glo viability, 72 h; series mostly up to 44.8 µM
In short: (§3)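 Viability readout: ATP luminescence (CellTiter-Glo) after 72 hr drug exposure at 37 degree celsius. Dose-response format was 8 points for NPC and 11 points for MIPE; data normalized to in-plate controls.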

MCC-13 = test: as above; details: MCC and control cell lines, CellTiter-Glo viability, 72 h; series mostly up to 46 µM
In short: as §3

MCC-26 = test: as above; details: MCC and control cell lines, CellTiter-Glo viability, 72 h; series mostly up to 46 µM
In short: as §3

P93_24 = test: qHTS profiling for inhibitors of Plasmodium falciparum proliferation (AID 504749); note: potency is the fitted concentration of half-maximal effect; details: P. falciparum in erythrocytes, SYBR Green DNA, 72 h; series mostly up to 28.7 µM
In short: as §1

PAD = test: as above; details: P. falciparum in erythrocytes, SYBR Green DNA, 72 h; series mostly up to 28.7 µM
In short: as §1

PC15 = test: as above; details: P. falciparum in erythrocytes, SYBR Green DNA, 72 h; series mostly up to 28.7 µM
In short: as §1

PC26 = test: as above; details: P. falciparum in erythrocytes, SYBR Green DNA, 72 h; series mostly up to 28.7 µM
In short: as §1

PC49 = test: as above; details: P. falciparum in erythrocytes, SYBR Green DNA, 72 h; series mostly up to 28.7 µM
In short: as §1

TAB165 = test: as above; details: P. falciparum in erythrocytes, SYBR Green DNA, 72 h; series mostly up to 28.7 µM
In short: as §1

HEK293 = test: Cytotoxic Profiling of Annotated Libraries Using Quantitative High-Throughput Screening (AID 1296008); details: Five cell lines viability, CellTiter-Glo ATP luminescence, 48-72 h; max response: hits give low values; note: potency is the fitted concentration of half-maximal effect; for max response: % is set by controls: 0 for no effect and ±100 for the full control effect
In short: as §2

KB-3-1 = test: as above; details: Five cell lines viability, CellTiter-Glo ATP luminescence, 48-72 h; max response: hits give low values
In short: as §2

HEK293T = test: qHTS assay to identify novel small-molecules to repurpose for Merkel cell carcinoma treatment (AID 1296009); details: MCC and control cell lines, CellTiter-Glo viability, 72 h; at 44.8 µM (top of the series) unless noted
In short: as §3
Note: nearly all actives have a fitted effect of over 60% in size.

COc1ccccc1OCCNCC(O)COc1cccc2[nH]c3ccccc3c12 (stereo not drawn)
inactive: max response (CRL-7250) 3.53% and -0.382% | max response (HaCat [1]) -11.1% | outcome (HaCat [1]) | max response (NIH3T3) -1.47% and -25.5% | outcome (HACAT [2]) | Potency (MCC-13) | Potency (MCC-26)
active: Potency (P94_40) 10 µM | Potency (SC27B) 12.6 µM | Potency (TAB109) 10 µM | Potency (TAB113) 10 µM | Potency (W2) 4.78 µM

Cc1cn([C@H]2C[C@H](N=[N+]=[N-])[C@@H](CO)O2)c(=O)[nH]c1=O
inactive: Potency (P93_24) | Potency (P94_40) | Potency (PAD) | Potency (PC15) | Potency (PC26) | Potency (PC49) | Potency (SC27B) | Potency (TAB109) | Potency (TAB113) | Potency (TAB165) | Potency (W2)

COc1ccccc1OCC(O)CN1CCN(CC(=O)Nc2c(C)cccc2C)CC1 (stereo not drawn)
inactive: Potency (P93_24) | Potency (P94_40) | Potency (PAD) | Potency (PC15) | Potency (PC26) | Potency (PC49) | Potency (SC27B) | Potency (TAB109) | Potency (TAB113) | Potency (TAB165) | Potency (W2) | max response (HEK293) 1.75% | outcome (HEK293) | max response (HaCat [1]) -0.555% | outcome (HaCat [1]) | max response (KB-3-1) 4.47% and -3.97% | max response (NIH3T3) -5.09% | outcome (NIH3T3) | outcome (HACAT [2]) | outcome (HEK293T) | Potency (MCC-13) | Potency (MCC-26)

CN(C)C(=O)C(CCN1CCC(O)(c2ccc(Cl)cc2)CC1)(c1ccccc1)c1ccccc1
active: Potency (HEK293) 13.2 µM and 10.6 µM | Potency (KB-3-1) 20.9 µM
inactive: max response (CRL-7250) -63.2% | Potency (MCC-13)

CC1(CN2CCC(n3c(=O)[nH]c4ccccc43)CC2)OCc2ccccc2-n2cccc21 (stereo not drawn)
active: Potency (P93_24) 11.2 µM | Potency (P94_40) 10 µM | Potency (PAD) 8.91 µM | Potency (PC15) 7.94 µM | Potency (PC26) 12 µM | Potency (SC27B) 10 µM | Potency (TAB165) 8.91 µM | Potency (W2) 7.57 µM
inactive: Potency (PC49) | max response (CRL-7250) -0.873% and 0.74% | max response (HaCat [1]) -8% | outcome (HaCat [1]) | max response (NIH3T3) -0.569% and -13.1% | outcome (HACAT [2]) | Potency (MCC-13) | Potency (MCC-26)

Cn1c(=O)c2[nH]cnc2n(C)c1=O
inactive: Potency (P93_24) | Potency (P94_40) | Potency (PC15) | Potency (PC26) | Potency (PC49) | Potency (SC27B) | Potency (TAB109) | Potency (TAB113) | Potency (TAB165) | Potency (W2)

CCOC(=O)Nc1ccc(NCc2ccc(F)cc2)nc1N
active: Potency (PAD) 10 µM | Potency (PC26) 19 µM | Potency (SC27B) 10 µM | Potency (TAB109) 10 µM | Potency (TAB113) 11.2 µM | Potency (TAB165) 10 µM | Potency (W2) 3.79 µM
inactive: max response (CRL-7250) -7.5% and -7.01% | max response (HEK293) -4.26% | max response (HaCat [1]) -2.04% and -3.24% | max response (NIH3T3) 4.91% | outcome (NIH3T3) | Potency (MCC-13)

CC(C)NCC(O)c1ccc(O)c(O)c1 (stereo not drawn)
inactive: Potency (P93_24) | Potency (P94_40) | Potency (PAD) | Potency (PC15) | Potency (PC49) | Potency (SC27B) | Potency (TAB109) | Potency (TAB113) | Potency (TAB165) | Potency (W2) | max response (CRL-7250) 0.851% | max response (HaCat [1]) 3.14% and -18% | max response (NIH3T3) -0.342% and -6.04% | Potency (MCC-13) | Potency (MCC-26)

CN(Cc1cnc2nc(N)nc(N)c2n1)c1ccc(C(=O)N[C@@H](CCC(=O)O)C(=O)O)cc1
inactive: Potency (PC26) | Potency (TAB109) | Potency (TAB165) | Potency (MCC-26)
active: Potency (P94_40) 0.178 µM | Potency (PC15) 0.224 µM | Potency (PC49) 0.178 µM | Potency (SC27B) 0.178 µM | Potency (CRL-7250) 0.119 µM | Potency (HEK293) 29.9 nM and 33.2 nM | Potency (HaCat [1]) 0.418 µM | Potency (NIH3T3) 266 nM and 332 nM

COc1ccccc1N1CCN(CC(O)COc2cccc3ccccc23)CC1 (stereo not drawn)
inactive: Potency (P93_24) | Potency (P94_40) | Potency (PAD) | Potency (PC15) | Potency (PC26) | Potency (PC49) | Potency (SC27B) | Potency (TAB109) | max response (CRL-7250) 4.67% | max response (HaCat [1]) 3.01% | max response (NIH3T3) 0.0963% | Potency (MCC-13)

CCC1(c2ccccc2)C(=O)NCNC1=O
inactive: Potency (P93_24) | Potency (P94_40) | Potency (PAD) | Potency (PC15) | Potency (PC26) | Potency (PC49) | Potency (SC27B) | Potency (TAB109) | Potency (TAB113) | Potency (TAB165) | Potency (W2)

O=c1[nH]cc(F)c(=O)[nH]1
inactive: Potency (PC49) | max response (KB-3-1) 22.7% and -20.8% | Potency (MCC-13) | Potency (MCC-26)
active: Potency (HEK293) 11.8 µM | Potency (NIH3T3) 3.76 µM and 2.96 µM

CN1C(C(=O)Nc2ccccn2)=C(O)c2ccccc2S1(=O)=O
inactive: Potency (P93_24) | Potency (P94_40) | Potency (PAD) | Potency (PC15) | Potency (PC26) | Potency (PC49) | Potency (SC27B) | Potency (TAB109) | Potency (TAB113) | Potency (TAB165) | Potency (W2) | max response (CRL-7250) -1.73% and 2.62% | max response (HEK293) 3.98% | max response (HaCat [1]) 0.638% and -49.2% | max response (NIH3T3) 1.34% | Potency (MCC-13)

CN(C)CCOC(c1ccccc1)c1ccccc1
active: Potency (W2) 0.953 µM
inactive: Potency (PAD) | Potency (PC49) | Potency (SC27B) | Potency (TAB113) | max response (CRL-7250) -3.47% and -12.2% | outcome (HEK293) | outcome (HaCat [1]) | outcome (NIH3T3) | outcome (HACAT [2]) | outcome (HEK293T) | Potency (MCC-13) | Potency (MCC-26)
